High-throughput results deposited in PubChem BioAssay by National Center for Advancing Translational Sciences (NCATS).
In the library only some 21% were active in any assay of this set; here they are far more common.
CHX counter: counter-screen for Shiga toxin inhibitors: cycloheximide protein synthesis inhibition. actives 12% (n = 300,000). max response, %. cell reporter, cycloheximide protein synthesis inhibition counterscreen; in the data active = max response mostly above about 13%, no sharp cut-off; inactive = mostly below about 14%; note: read at 38.3 µM for the half of the compounds with a filed dose; 0% is about no effect
Pf growth 96h: P. falciparum growth inhibition at 96 hour, primary screen for plastid delayed-death inhibitors | actives 6.9% (n = 320,000) | AID 504834 | Potency, µM (series often up to 28.7 µM), inactives show at the top dose activity change, negative = inhibition, hits mostly inhibitors | P. falciparum luciferase reporter growth, 96 h; note: potency is the fitted concentration of half-maximal effect; % is set by controls: 0 for no effect and ±100 for the full control effect
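Plates of compound plus infected erythrocytes (2% hematocrit, 0.05% parasitemia final) incubate 96 hours, 37 C, 5% CO2. Detection reagent added; reduced luminescence from the parasites' luciferase reporter flags inhibition.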
HCV inhibitor: blocks hepatitis C virus; Huh7.5.1 HCVcc-Cre infection, luciferase reporter, 44 h; Potency, µM (top dose mostly 41.8 µM), without a hit: top-dose activity change, negative = inhibition, most hits filed as inhibitors; actives 3.4% (n = 340,000); note: potency is the fitted concentration of half-maximal effect; % is set by controls: 0 for no effect and ±100 for the full control effect
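HCVcc-Cre virus at an moi near 0.5 was added right after compound to cells cultured 4 h from seeding (1,000 cells/well). Luciferase activity was determined 44 h later, 15 min after substrate addition at RT.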
AMA1-RON2 inh: AMA1-RON2 (P. falciparum) interaction inhibition; AlphaScreen AMA1-biotinylated RON2 peptide binding; AID 720542; Potency, µM (highest dose often 58.2 µM), inactives show at the highest dose activity change, negative = inhibition, actives largely listed as inhibitors; actives 0.2% (n = 360,000);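 note: potency is the fitted concentration of half-maximal effect; 0% = vehicle wells and -100% = peptide control; nearly all actives have a fitted effect of over 45% in size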
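AMA1 (3D7) with his tag at 25 nM final met compounds first, then biotinylated RON2 peptide at 25 nM; detection used donor plus acceptor beads, 10 µg/mL apiece, read by AlphaScreen after 30 min at room temperature.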
Shiga toxin inh: inhibitors of Shiga toxin in Vero cells; Vero cells, Shiga toxin protein synthesis inhibition reporter; actives 9.2% (n = 290,000); inhibition, % at 38.7 µM; AID 2315; in the data active = inhibition mostly above about 28%, no sharp cut-off; inactive = mostly below about 43%; note: 0% is about no effect
Pf growth 48h: P. falciparum growth inhibition at 48 hours (one generation) | actives 5.9% (n = 310,000) | P. falciparum luciferase growth in erythrocytes, 48 h | AID 504832 | Potency, µM (doses to about 28.7 µM), for the others: at the highest dose activity change, negative = inhibition, actives largely listed as inhibitors; note: potency is the fitted concentration of half-maximal effect; % is set by controls: 0 for no effect and ±100 for the full control effect
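Luciferase-expressing parasites in RBCs, 2% Hct / 0.1% parasitemia final; RPMI 1640 + 0.5% Albumax; 37 C, 5% CO2, one generation; luminescence read-out, lower signal = inhibition.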
Active calls of the source: *; u = inconclusive; x = not tested or not shown; + = active, no number; [ ] = another dose, or the depositor's remark. Unless noted, calls come from the whole dose curve; as a rule, active = well fitted curve in the direction sought with a large enough effect; inconclusive = small, poorly fitted or top-dose-only effect, or another doubt; inactive = no such curve, though single readings can be large; an effect the other way counts as inactive or inconclusive.

SMILES | CHX counter | Pf growth 96h | HCV inhibitor | AMA1-RON2 inh | Shiga toxin inh | Pf growth 48h
Cn1c(=O)c2c(nc(NCCO)n2CCc2ccccc2)n(C)c1=O | -1.6 | 10.4µM* | u | -9.9% | -22.4 | 6.6%
Fc1ccc(NC(=S)N2CCc3ccccc32)cc1 | 15.3* | u | 2.5% | 0.8% | 41.4* | -21.4%
Clc1ccc(Cn2ncc3c(N4CCN(c5ccccc5)CC4)ncnc32)cc1 | x | x | x | 16.6% | x | x
COc1ccc(/C=N/OCC(=O)N=Nc2c(O)[nH]c3ccc(Br)cc23)cc1OC | -3.8 | 25.5% | -11.8% | -13.9% | -3.5 | -3.8%
CC1CCN(S(=O)(=O)c2ccc(C(=O)Nc3sccc3C(N)=O)cc2)CC1 | 17.0 | 8.28µM* | u | -5.0% | 15.6 | u
COc1cccc(N2CCN(C(=O)c3cccn4c(=O)c5c(C)c(C)sc5nc34)CC2)c1 | 7.7 | u | 10.0% | 1.3% | 11.0 | 3.5%
COc1ccc(C(=O)NCCC2=CCCCC2)cc1[N+](=O)[O-] | 23.8* | 24.5% | u | -3.1% | 41.2* | 20.8%
CCOC(=O)C(N)CSC1CC(=O)N(c2ccc(C(=O)OC)cc2)C1=O (stereo unspecified) | 1.4 | 5.22µM* | -11.1% | -16.9% | -10.1 | 54.1%
CCC1=C(OC(=O)N(CC)CC)N2C(=O)OC(=NCC3CC3)[C@]2(C)[C@H]2C1=CC[C@H]1C(=O)N(CC)C(=O)[C@H]12 | -2.8 | u | 16.0%[8.37 µM] | 2.2% | -5.5 | 10.4µM*
C=CCn1c(SCC(=O)N2CCC(C)CC2)nc2c([nH]c3ccccc32)c1=O | x | x | x | 3.8% | x | x
CCC(C)NC(=O)c1cc2c(=O)[nH]c3ccc(C)cc3c2s1 (stereo unspecified) | -1.8 | 36.4% | -29.7% | 6.8% | -2.6 | u
Cc1ccc(NCc2nc3ccccc3n2C)cc1C | 46.0* | -21.1% | 6.4% | 0.0% | x | 176.0%
O=C(CSc1nc2ccc(Cl)cc2[nH]1)NCc1ccco1 | -1.7 | u | -9.9% | 0.0% | -11.1 | 18.0%
O=C(c1ccc2c(c1)OCO2)N1CCN(c2ccccc2)CC1 | 8.4 | x | -4.5% | -2.1% | 44.1 | u
O=C(CN(C(=O)CCC(=O)Nc1ccccn1)C1CCCC1)NCc1ccc(F)cc1 | -3.0 | 60.9% | 12.3% | 15.4% | -4.3 | 0.4%
Cc1cccn2c(=O)c(-c3nnn[nH]3)cnc12 | x | u | x | x | x | -1.8%
O=c1[nH]c2ccccc2c(O)c1O | 0.5 | 10.4µM* | u | 10.6% | -8.7 | 13.1µM*
COC(=O)CN1C(=O)Nc2ccc(Br)cc2C1c1ccccc1 (stereo unspecified) | -3.3 | 3.7µM* | -15.4% | -11.2% | -5.8 | -23.4%
CCc1ccc(C(=O)NNc2ccc(C)c(Cl)c2)cc1 | 9.9* | 50.7% | 1.1% | u | 9.5 | u
COc1cccc(C(=O)Nc2ccc(Cl)c(C(F)(F)F)c2)c1 | 51.1* | u | u | 4.4% | 87.7* | -18.3%
COc1ccc(OC(=O)NCCc2ccccc2)cc1 | 33.2* | 110.3% | -7.1% | -0.3% | 61.7* | 109.8%
Cc1ccc(C)c(N2CCN(C(=O)CCNS(=O)(=O)c3ccc4c(c3)oc(=O)n4C)CC2)c1 | -0.3 | 1.65µM* | u | -0.1% | -2.1 | -29.5%
COC(=O)C1=CCCCC(O)=C1C(=O)OC | x | x | x | 4.4% | x | x
COc1cccc(C(=O)Nc2cc(C(F)(F)F)ccc2Cl)c1 | -2.8 | 94.0% | -11.5% | 16.3% | -6.0 | 34.8%
CCOC(=O)C1CCCN(C(=O)c2ccccc2NS(=O)(=O)c2ccc(F)cc2)C1 (stereo unspecified) | x | x | 6.7% | -2.1% | x | x
SMILES | CHX counter | Pf growth 96h | HCV inhibitor | AMA1-RON2 inh | Shiga toxin inh | Pf growth 48h
Cc1ccc(-c2nc3[nH]c(=O)cc(NC(=O)c4cccs4)n3n2)cc1 | -3.6 | u | 12.4% | 0.0% | -2.1 | u
CCCNc1ncnc2nc[nH]c12 | -3.7 | 8.3% | 0.2% | 3.4% | -3.3 | 0.2%
CCCCCCn1c(O)c(C=NC2CCCCC2N)c(=O)[nH]c1=O (stereo unspecified) | -0.1 | 6.57µM* | -2.7% | 76.3% | -6.2 | 7.9%
COc1ccc(OC)c(NC(=O)CSc2nnc(CNC(=O)COc3ccc(Cl)cc3)o2)c1 | 7.4 | u | -6.7% | -22.3% | -14.2 | u
CC(NCCC(Cc1ccccc1)c1ccco1)c1ccccc1 (stereo unspecified) | -3.6 | u | 8.8% | 13.1% | -11.5 | u
CCc1cccc(NC(=O)c2ccc(Br)o2)c1 | 23.0* | 14.2% | -0.2% | -4.8% | 105.1* | 15.6%
COc1ccc(C2/C(=C(/O)c3ccc(C)cc3)C(=O)C(=O)N2C)c(OC)c1 (stereo unspecified) | -2.0 | u | -5.7% | 0.1% | -6.7 | 46.0%
